Measurements: PubChem BioAssay (NCATS)
Inconclusive results are not listed. Activity calls are given as the source filed them. Unless noted, the call rests on the fitted dose curve; in most records, active means well fitted curve in the direction sought with a large enough effect; inconclusive means small, poorly fitted or top-dose-only effect, or another doubt; inactive means no such curve, though single readings can be large; an effect the other way counts as inactive or inconclusive.

Assays:
[1] = qHTS for compounds that reverse cellular toxicity of Amyloid beta (A-beta) peptide in yeast: LOPAC Validation Assay (AID 720559); settings: Potency: rescue of growth toxicity; further: potency means the concentration at half of the fitted maximal effect
Procedure, shortened: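 OD600 growth readout after 48 hr at 30 C; A-beta-toxic yeast plus pinned compounds in medium. Normalization: DMSO = negative, equimolar FeCl3 + clioquinol = positive.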

[2] = qHTS for Activators of Parkin Expression: LOPAC Validation Assay (NLuc Reporter) (AID 720572;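 further: 0% = DMSO and 100% = positive control compound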)
Procedure, shortened: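 Neuronal line stably carrying a FLuc/NLuc coincidence reporter under the Parkin promoter, seeded 24 h, then dosed in 7-point series for 24 h at 37 C. NLuc luminescence read after FLuc; normalized to DMSO and positive control (100%).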

[3] = qHTS for Activators of Parkin Expression: LOPAC Validation Assay (FLuc Reporter) (AID 720573;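 further: 0% = DMSO and 100% = positive control compounds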)
Procedure, shortened: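 FLuc luminescence read-out from a neuronal line expressing a Parkin-promoter-driven coincidence reporter. Cells treated 24 h at 37 C, 5% CO2 with compounds at 7 concentrations; signal increase normalized to DMSO and positive control.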

[4] = biological target: T1, Hexokinase-4 (Homo sapiens) + Glucokinase regulatory protein (Homo sapiens) (UniProt P35557+Q14397); assay: qHTS assay for inhibitors of recombinant human GCK-GKRP interaction: Diaphorase-coupled assay (AID 743205)
T1 sequence (P35557 whole entry, looked up): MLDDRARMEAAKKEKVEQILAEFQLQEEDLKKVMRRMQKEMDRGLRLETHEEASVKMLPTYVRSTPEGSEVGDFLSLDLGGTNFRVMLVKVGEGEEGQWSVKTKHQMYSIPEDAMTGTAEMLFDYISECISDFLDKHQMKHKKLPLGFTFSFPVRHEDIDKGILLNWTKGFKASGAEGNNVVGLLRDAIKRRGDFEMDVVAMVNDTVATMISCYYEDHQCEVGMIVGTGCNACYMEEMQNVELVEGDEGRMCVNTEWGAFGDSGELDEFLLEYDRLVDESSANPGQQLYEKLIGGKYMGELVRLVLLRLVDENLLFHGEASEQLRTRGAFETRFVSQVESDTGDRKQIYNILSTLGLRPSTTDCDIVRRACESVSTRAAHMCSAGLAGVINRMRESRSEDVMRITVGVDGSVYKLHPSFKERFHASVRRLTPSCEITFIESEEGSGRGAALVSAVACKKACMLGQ
T1 sequence (Q14397 whole entry, looked up): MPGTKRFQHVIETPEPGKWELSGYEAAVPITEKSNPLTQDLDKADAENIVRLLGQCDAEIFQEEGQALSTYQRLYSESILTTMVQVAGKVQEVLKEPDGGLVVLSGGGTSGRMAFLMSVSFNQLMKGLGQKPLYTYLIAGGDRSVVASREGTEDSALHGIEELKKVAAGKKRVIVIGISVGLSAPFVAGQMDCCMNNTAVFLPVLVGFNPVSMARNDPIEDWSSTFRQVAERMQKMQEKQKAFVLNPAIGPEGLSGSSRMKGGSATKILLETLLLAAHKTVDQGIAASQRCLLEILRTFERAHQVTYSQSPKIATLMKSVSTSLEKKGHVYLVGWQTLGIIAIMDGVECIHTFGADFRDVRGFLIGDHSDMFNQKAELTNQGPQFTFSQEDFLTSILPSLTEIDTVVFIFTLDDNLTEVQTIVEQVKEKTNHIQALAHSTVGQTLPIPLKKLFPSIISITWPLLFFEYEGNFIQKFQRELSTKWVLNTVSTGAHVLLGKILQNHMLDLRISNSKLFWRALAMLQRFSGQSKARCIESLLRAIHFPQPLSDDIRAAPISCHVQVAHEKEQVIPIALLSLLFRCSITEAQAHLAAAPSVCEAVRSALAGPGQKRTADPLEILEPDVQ
Procedure, shortened: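 Resorufin fluorescence (525/590 nm), read each minute over 30 min, reports GCK activity coupled via G6PDH and diaphorase. Reaction: 10 nM GST-GCK, 10 nM FLAG-GKRP, 5 mM glucose, 0.4 mM ATP, 0.15 mM NADP+, 0.1 mM resazurin.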

[5] = biological target: T1, Hexokinase-4 (Homo sapiens) + Glucokinase regulatory protein (Homo sapiens); assay: qHTS assay for inhibitors of recombinant human GCK-GKRP interaction: ADP-Glo assay (AID 743206);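 further: plate controls were DMSO plus enzyme for no effect and no enzyme for full effect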
Procedure, shortened: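 GST-GCK and FLAG-GKRP (15 nM each in the dispensed mix, with 2 uM S6P) react with 0.4 mM ATP and 5 mM glucose (final) in Hepes pH 7.6 for 60 min at room temperature. ADP is measured by ADP-Glo luminescence.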

[6] = qHTS Assay for Identifying Gametocytocidal Compounds (AID 743244); further: potency means the concentration at half of the fitted maximal effect;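 on max response: on the % scale 0 is the no-effect control and ±100 the full control effect; actives lower the fluorescent signal which means gametocytes are killed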; settings: P. falciparum 3D7 stage III-V gametocytes, alamarBlue, 72 h; max response: hits give low values
Procedure, shortened: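 Viability read-out was resazurin reduction (alamarBlue, 24 h) measured at Ex 525/Em 598 nm. Beforehand, late-stage (III-V) 3D7 P. falciparum gametocytes at 20,000 cells/well were incubated with compound 72 h at 37C under 5% CO2.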

[7] = biological target: T1, Hexokinase-4 (Homo sapiens) + Glucokinase regulatory protein (Homo sapiens); assay: qHTS assay for inhibitors of recombinant human GCK-GKRP interaction: HTRF assay (AID 743207);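 further: 0% = DMSO with GCK present and -100% = DMSO wells lacking GCK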
Procedure, shortened: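 HTRF read-out (ex 320 nm; 615/665 nm emission) after 60 min RT equilibration of 5 nM GST-GCK, 5 nM FLAG-GKRP, 2 uM S6P, compound and anti-FLAG/anti-GST detection antibodies; signal normalized between DMSO wells with and without GCK.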

[8] = qHTS assay for small molecule agonists of the antioxidant response element (ARE) signaling pathway measured by Nrf2-dependant transcriptional activity (AID 720636; active means well fitted curve in the direction sought with a large enough effect in the repeat runs; an effect the other way counts as inactive or inconclusive; further: % of control where 0% means no effect)
Procedure, shortened: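 Quantitative HTS format in HepG2 cells stably expressing an ARE-luciferase reporter; 16 hr compound treatment at 37 C, luciferase signal detected with ONE-Glo.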

[9] = qHTS assay for small molecule agonists of the antioxidant response element (ARE) signaling pathway measured by Nrf2-dependant transcriptional activity - cell viability counter screen (AID 720653; active means well fitted curve in the direction sought with a large enough effect in the repeat runs; an effect the other way counts as inactive or inconclusive; further: on the % scale 0 is the no-effect control and ±100 the full control effect); settings: ARE-bla HepG2 viability, CellTiter-Glo ATP luminescence, 16 h; max response: hits give low values
Procedure, shortened: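 ARE-bla HepG2 cells (2,000/well) rested 5 hrs at 37C/5% CO2, then exposed to compounds in DMSO for 16 hrs. Viability was read in the same wells as intracellular ATP by luminescence, 30 min at room temperature after reagent addition.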

CNc1ncnc2c1ncn2[C@@H]1O[C@H](CO)[C@@H](O)[C@H]1O
inactive: Potency [1] | Potency [2] | Potency [3] | outcome [4] | Potency [5] | max response [6] 31.8%

CN1CCc2cc(NC(=O)Nc3cccnc3)ccc21
inactive: Potency [1] | Potency [2] | outcome [4] | Potency [5] | Potency [7]

Cc1ccc(S(=O)(=O)/C=C/C#N)cc1
active: Potency [6] 3.55 µM
inactive: Potency [1] | Potency [2] | Potency [3] | outcome [4] | Potency [5]

Nc1nc(Nc2ccccc2)nc2c1ncn2[C@@H]1O[C@H](CO)[C@@H](O)[C@H]1O
inactive: Potency [1] | Potency [2] | Potency [3] | outcome [4] | Potency [5] | max response [6] 17.1%

O=c1[nH]c2cc(Cl)c(Cl)cc2[nH]c1=O
inactive: Potency [1] | Potency [2] | outcome [4] | Potency [5]

c1cnc2c(c1)ccc1cccnc12
inactive: Potency [1] | Potency [2] | Potency [8] | max response [9] -9.05% | outcome [4] | Potency [5] | Potency [7]
active: Potency [6] 1.87 µM

Nc1nc(Cl)nc2c1ncn2[C@@H]1O[C@H](COP(=O)(O)OP(=O)(O)OP(=O)(O)O)[C@@H](O)[C@H]1O
inactive: Potency [2] | Potency [3] | outcome [4] | Potency [5] | max response [6] 20.1%
active: Potency [1] 18.4 µM

N#C/C(=C\c1c[nH]c2ccccc12)C(=O)c1ccc(O)c(O)c1
inactive: Potency [1] | Potency [2] | Potency [3] | outcome [4] | Potency [5] | max response [6] -1.71%

Cc1ccc(O)c(N=Nc2ccccc2)n1
inactive: Potency [1] | Potency [2] | outcome [4] | Potency [5] | Potency [7]
active: Potency [6] 2.51 µM

S=C(S)OC1CC2CC1C1CCCC21 (centres undefined)
inactive: Potency [1] | Potency [2] | Potency [3] | outcome [4] | Potency [5] | max response [6] 22.6%
